Screening results: PubChem, National Center for Advancing Translational Sciences (NCATS)
An excerpt weighted towards active compounds, which were near 6% of everything screened.
D3 ag: agonists of human D3 dopamine receptor; P35462; D3R DiscoveRx beta-arrestin cells, luminescence, 90 min; max activation, %; 410,000 compounds, 0.58% hits; AID 652048; in the data active = max activation above about 30%; note: 0% is about no effect
Target sequence (P35462 whole entry, looked up): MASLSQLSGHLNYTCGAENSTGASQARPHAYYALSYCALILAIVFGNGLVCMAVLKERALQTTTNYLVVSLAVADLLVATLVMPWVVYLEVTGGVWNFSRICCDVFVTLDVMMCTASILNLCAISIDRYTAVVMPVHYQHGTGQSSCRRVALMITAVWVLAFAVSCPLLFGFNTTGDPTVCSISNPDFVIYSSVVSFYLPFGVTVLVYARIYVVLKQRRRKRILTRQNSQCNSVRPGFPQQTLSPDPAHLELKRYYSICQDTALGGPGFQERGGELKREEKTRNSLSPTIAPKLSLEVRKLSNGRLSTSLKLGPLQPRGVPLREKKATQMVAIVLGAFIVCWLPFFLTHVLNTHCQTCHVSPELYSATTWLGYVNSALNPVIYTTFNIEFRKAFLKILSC
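Agonist mode: compounds and dopamine controls were applied to plated cells for 90 min at 37 degrees C after an overnight attachment at 1500 cells/well. Luminescent read-out followed 30 - 60 minutes at room temperature with DiscoveRx detection reagent.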
D1 antagonist: human D1 dopamine receptor antagonism. P21728. HEK293 TREx D1 cells, calcium flux, dopamine EC80; stronger effect = lower value. activity change, negative = inhibition, % at 10 µM. 360,000 compounds, 3.2% hits. AID 504652; in the data active = activity change below about -30%; note: % is set by controls: 0 for no effect and ±100 for the full control effect
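HEK293 T-REx cells expressing inducible, force-coupled D1 receptor; no-wash Ca dye, 30–90 min RT. Cmpd → 180 s read at 1 Hz → EC80 DA → 180 s read.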
D3 antag: blocks the human D3 dopamine receptor; max response, negative = inhibition, %; P35462; D3R cells, DiscoveRx beta-arrestin luminescence, antagonist mode; stronger effect = lower value; AID 652054; 360,000 compounds, 2.5% hits; in the data active = max response below about -50%; inconclusive = no clear call, values can overlap the other calls; note: % is set by controls: 0 for no effect and ±100 for the full control effect
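Cells plated overnight at 1500 cells/well, then exposed to library compounds with dopamine controls for 90 minutes at 37 degrees C. DiscoveRx reagent added for 30–60 minutes at room temperature; luminescence read, quantitative HTS format.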
D1 PAM: enhances dopamine response at the human D1 receptor; 360,000 compounds, 0.036% hits; HEK293 TREx D1 cells, calcium flux, dopamine EC20 potentiation; P21728; potentiation, % at 10 µM; AID 504651; in the data active = potentiation above about 30%; note: 0% is about no effect
D1 agonist: human D1 receptor agonism. P21728. HEK293 T-REx D1 cells, calcium flux, agonist mode. activation, % at 2 µM. 360,000 compounds, 1% hits. AID 504660; in the data active = activation above about 30%; note: 0% is about no effect
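Agonism was scored from calcium flux recorded over 180 s (1 read/s) after pintool compound addition, following a 10-cycle baseline. Cells were inducible force-coupled HEK293 TREx D1, plated overnight at 30 C and loaded with no-wash calcium dye.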
Numbers without * were called inactive; ? = inconclusive; / = no result given.

SMILES	D3 ag	D1 antagonist	D3 antag	D1 PAM	D1 agonist
Cc1ccsc1/C=C1/C(=O)NN(c2ccccc2)C1=O	-8	31	?	-3	1
COc1ccccc1S(=O)(=O)Cc1ccc(C(=O)NCc2ccc(C)cc2)o1	1	-23	-7	-11	1
COc1ccccc1-c1nnc(SCC(=O)Nc2ccc(S(N)(=O)=O)cc2)n1N	-18	7	20	1	1
O=C(NCC1CCCO1)c1cccc(F)c1 (stereo unspecified)	4	-5	15	-1	2
CC(O)c1cccc(-c2ccc(CN3C[C@]4(CO)O[C@@H](CO)C[C@@H]4S3(=O)=O)cc2)c1 (stereo partly specified)	45*	/	3	/	/
O=C(C(O)c1ccccc1)N1CCN(S(=O)(=O)c2ccc(F)c(F)c2)CC1 (stereo unspecified)	9	/	9	/	/
CSc1ccc(/C=N/N2CCN(Cc3ccc(Cl)cc3)CC2)cc1	-18	-2	-54*	0	1
CC[C@]12c3[nH]c4cc(-c5ccco5)ccc4c3CCN1C(=O)[C@@H](CC(=O)NCCN1CCOCC1)C[C@@H]2C(=O)N1CCN(C(=O)C2CC2)CC1	16	/	-4	/	/
Cc1ccc(NC(=O)c2c(NC(=O)c3ccco3)sc3c2CCC(C(C)(C)C)C3)c(C)c1 (stereo unspecified)	-16	0	/	-1	0
CCOC(=O)c1c(C)[nH]c(C)c1S(=O)(=O)NCC1CCN(Cc2ccc(C)cc2)CC1	-15	3	-54*	0	0
COc1ccc(C(=O)Nc2ccccc2C(=O)NC(C(=O)NCc2ccco2)C(C)C)cc1 (stereo unspecified)	8	-12	-61*	-2	1
CNc1nc(-c2cccc(C(=O)N(C)C)c2)cn2ccnc12	1	/	0	/	/
O=C(NCC1CCCO1)c1ccccc1OCc1ccc(F)cc1 (stereo unspecified)	-5	3	-66*	-8	2
CCCCc1c(O)nc(SCC(=O)Nc2ccc(OC)cc2)n(-c2ccc(C)c(C)c2)c1=O	-1	/	18	/	/
CN1CCN(S(=O)(=O)c2cccc(S(=O)(=O)c3ccc(Cl)c(Cl)c3)c2)CC1	0	-53*	18	-5	7
Cc1c(NC(=O)c2cc3c(s2)-c2ccccc2OC3)cccc1[N+](=O)[O-]	-11	-40*	9	-8	3
Cc1ccc(NC(=O)CN2CCN(c3ccccn3)CC2)cc1S(=O)(=O)N(C)C	62*	1	70	-7	-1
Cc1ccc(NC(=O)CSc2nc3nc(C)c(Br)cc3[nH]2)cc1F	2	-31*	8	-3	3
Fc1ccccc1NC(=S)N(CCN1CCCCCC1)Cc1cccs1	-6	-32*	16	-11	5
CCOC(=O)c1sc2nc(CSc3ccccc3)nc(NCCN(C)C)c2c1C	-15	-20	-21	-10	50*
COC(=O)c1cc(C)nc2c1C(=O)C(=O)C=C2N1CCOCC1	0	-5	-100*	-8	1
Cn1nc(C(F)(F)F)c(-c2cccc(C(F)(F)F)c2)c1NC(=O)c1ccco1	7	-19	3	-6	1
CCOC(=O)Cc1csc(NC(=O)C(C)c2ccc([N+](=O)[O-])cc2)n1 (stereo unspecified)	-1	-38*	6	-5	58*
COc1cccc(CN2CCC(C(=O)Nc3ccc(-c4cccc(C)c4)cc3)CC2)c1O	-5	-21	2	-2	17
O=[N+]([O-])c1cc(-n2cnnn2)ccc1N1CCC(Cc2ccccc2)CC1	-1	-35*	19	-3	-1
SMILES	D3 ag	D1 antagonist	D3 antag	D1 PAM	D1 agonist
Cc1ccc(NC(=O)COC(=O)Cn2c(C)csc2=O)cc1C	-4	-35*	-12	-2	3
NC1=NC(=Nc2ccc(Br)cc2)c2ccccc21	2	-33*	-6	-10	-1
COC(=O)c1ccc(CSc2nc(C)nc3c2c(=O)n(C)c(=O)n3C)o1	3	-39*	-8	-3	2
O=C(c1ccc2c3c(cccc13)CC2)C1CCCN(Cc2ccc(OCCO)cc2)C1 (stereo unspecified)	-1	-2	-97*	-5	27
COc1cc(OC)c(OC)cc1CNCCSc1nnnn1-c1ccccc1	-11	-15	/	-1	7
COc1ccc(-c2nc3cnccn3c2NCc2ccccc2)cc1SC1CCCCC1	40*	-12	97	-1	6
COc1ccc(NC(=O)c2cnc3sc(N4CCOCC4)nn3c2=O)c(OC)c1	2	-3	/	0	3
Cc1ccc(-n2c(-c3cccc(C)c3)nc3c(cnn3-c3ccccc3)c2=O)cc1	2	5	/	-2	4
COc1ccc(C)cc1N/C(N)=N/c1nc(C)cc(C)n1	1	-75*	0	-6	11
CC(C)CN(C(=O)c1cc(=O)[nH]c2ccccc12)c1c(N)n(Cc2ccccc2)c(=O)[nH]c1=O	4	1	7	4	0
Cc1cc(C)cc(N2C(=O)N(Cc3cc(=O)n4ccccc4n3)c3ccccc3S2(=O)=O)c1	-13	-17	/	-1	2
CCCCCCOc1ccc(/C=C/C(=O)Nc2sc3c(c2C(=O)OC)CCC3)cc1OC	-37	7	/	1	-2
CC(=O)Nc1ccc(NC(=O)c2csc([C@@H]3O[C@H](CO)[C@H](O)[C@H](O)[C@H]3O)n2)cc1	5	/	11	/	/
O=[N+]([O-])c1ccc(N(c2ccccc2)c2ccccc2)cc1	5	21	25	1	42*
CCC(CC)C(=O)N(C)c1c(C)nc2c(OCc3ccc(OC(F)F)cc3)cccn12	1	/	1	/	/
CCOc1ccc(NC(=O)CN2CCN(c3ccccc3C)CC2)cc1S(=O)(=O)N1CCCC1	-24	2	-62*	-6	1
COc1ccc(/C=C/C(=O)NC(=S)N2CCOCC2)cc1	0	-17	-11	-4	1
Cc1ccc(C(C)C)c(OCC(O)CN2CCN(CCO)CC2)c1 (stereo unspecified)	-20	-6	-16	0	0
Cc1ccc(CNC(=O)c2ccc3c(=O)n(CCCN4CCCC4=O)c(=S)[nH]c3c2)cc1	-3	3	35	-6	1
C=CCn1c(CCC(=O)Nc2ccc(C)c(Cl)c2)nnc1SCC(=O)Nc1ccccc1C	5	4	-7	7	3
CCOc1cc2c(c3c1C(c1ccccc1)N(S(=O)(=O)c1ccc(C)cc1)C3)C(=O)C=CC2=O (stereo unspecified)	-17	/	-115*	/	/
C/C(=N\NC(=O)c1nnn(-c2nonc2N)c1CN(C)c1ccccc1)c1cccc(O)c1	-5	-39*	-14	-15	16
CCCn1cc(SCC(=O)NC2CCCC2)c2ccccc21	-21	11	3	5	2
COc1ccc(OCC(=O)Nc2cc(-c3nc4ccccc4s3)ccc2C)cc1	18	2	/	-1	5
